# Test results reported in the supplement of paper PMC10646978.
# ± gives the standard deviation.
# Columns and labels:
# Conditions in all cases: modulator concentration 10 µM
# [1] = system: RAW-Dual (murine macrophage reporter line); experiment: NF-kB reporter (SEAP) activity fold change vs agonist alone; higher = enhanced NF-kB activity
# In short: (§1)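 Compound reached 10 μM final in each well by pin transfer, onto RAW-Dual murine macrophage reporter cells seeded at 50 000 per well in 384-well plates. After 1 hour at 37 °C, the cells were stimulated overnight with a PRR agonist. SEAP in the supernatant was read with QUANTI-Blue at 620 nm absorbance for NF-κB, and Lucia luciferase was read with QUANTI-Luc luminescence for IRF. Each signal was turned into fold change against the mean agonist-only control on the same plate, and two replicate plates were averaged with propagated errors.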
# [2] = system: RAW-Dual (murine macrophage reporter line); experiment: IRF reporter (Lucia luciferase) activity fold change vs agonist alone; higher = enhanced IRF activity
# In short: as §1
# [3] = system: RAW-Dual (murine macrophage reporter line); experiment: viability score (confluency relative to resting cells, overnight) (fraction); higher = more viable, active = viable (0.7 or more)
# In short: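 A compound met the cutoff when both of two confluency masks exceeded 70% of resting cells. Those masks were made with IncuCyte software from IncuCyte images of RAW-Dual macrophages treated overnight at 10 μM final. This is the basis of the viability score, which is confluency relative to resting cells.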
# [4] = agonist: CpG ODN 1826 0.5 ug/mL
Structure (SMILES),"NF-kB reporter [1, 4]",NF-kB reporter ([1]; agonist: LPS 0.1 ug/mL),NF-kB reporter ([1]; agonist: MPLA […]),IRF reporter ([2]; agonist: 3'3'-cGAMP 10 ug/mL),IRF reporter ([2]; agonist: LPS 0.1 ug/mL),IRF reporter ([2]; agonist: MPLA […]),viability score [3]
O=C(Nc1ccccc1)NC1CCS(=O)(=O)C1 (configuration not stated),1.02 ± 0.096,1.09 ± 0.1,0.998 ± 0.042,0.97 ± 0.054,0.889 ± 0.16,0.88 ± 0.18,0.995 (active)
Cc1nc2ccc(CN(C)c3ccc(C(=O)N[C@@H](CCC(=O)O)C(=O)O)s3)cc2c(=O)[nH]1,1.28 ± 0.1,1.03 ± 0.052,1.18 ± 0.1,0.863 ± 0.042,1.09 ± 0.063,1.07 ± 0.12,1 (active)
COC(=O)Nc1nc2cc(S(=O)c3ccccc3)ccc2[nH]1 (configuration not stated) [Prestw-1459],1.03 ± 0.087,0.896 ± 0.079,0.932 ± 0.051,0.896 ± 0.04,0.825 ± 0.13,0.884 ± 0.23,0.999 (active)
Cc1nnc(NN=Cc2ccc(Cl)c([N+](=O)[O-])c2)[nH]c1=O,1.08 ± 0.12,1.02 ± 0.088,1.09 ± 0.045,1.01 ± 0.17,1 ± 0.082,1.07 ± 0.13,0.997 (active)
NC(=O)COc1ccc(Nc2nnc(-c3ccccc3)c3ccccc23)cc1,0.782 ± 0.083,0.806 ± 0.051,1.08 ± 0.093,0.747 ± 0.034,1.19 ± 0.069,1.23 ± 0.14,1.01 (active)
CCOc1ccccc1NC(=O)Nc1ccc2c(c1)CC(=O)N2CC,1.17 ± 0.083,0.945 ± 0.092,0.998 ± 0.028,0.694 ± 0.037,0.844 ± 0.077,0.797 ± 0.089,0.998 (active)
CCc1nc2ccc(C(=O)NC3CCC(n4cccn4)CC3)cc2s1 (configuration not stated),1.02 ± 0.098,1.04 ± 0.082,1.03 ± 0.054,0.959 ± 0.047,0.964 ± 0.045,0.925 ± 0.14,1 (active)
COc1cccc(NC(=O)CN(c2cccc(Br)c2)S(C)(=O)=O)c1,0.906 ± 0.085,0.998 ± 0.074,0.919 ± 0.036,0.848 ± 0.092,0.937 ± 0.11,0.876 ± 0.078,0.998 (active)
CCC(C)NS(=O)(=O)c1ccc([N+](=O)[O-])cc1 (configuration not stated),1.13 ± 0.11,1.05 ± 0.075,0.977 ± 0.034,0.883 ± 0.05,1.13 ± 0.1,1.18 ± 0.14,0.998 (active)
CC(Oc1ccccc1)C(=O)NCc1cc(-c2ccncc2)n(C2CCCC2)n1 (configuration not stated),1.35 ± 0.1,1.24 ± 0.11,1.13 ± 0.12,1.02 ± 0.067,1.02 ± 0.064,1.12 ± 0.086,1 (active)
CCc1cnn2c(NCc3ccc[n+]([O-])c3)cc(N3CCCC[C@H]3CCO)nc12,0.338 ± 0.018,0.0505 ± 0.0045,0.114 ± 0.0049,0.0244 ± 0.0044,0.0353 ± 0.0054,0.0374 ± 0.0047,0.0417 (inactive)
O=C(NCc1cccc(Oc2ccccn2)c1)C1c2ccccc2Oc2ccccc21,0.52 ± 0.041,1.12 ± 0.088,0.883 ± 0.039,0.801 ± 0.077,1.01 ± 0.12,1.11 ± 0.27,0.992 (active)
CC1(C)C(=O)C2CC3(O)C4=CC(=O)OC(c5ccoc5)C4(C)CCC3C(C)(C2=O)C1CC(=O)O (configuration not stated),0.99 ± 0.056,1.04 ± 0.064,1.01 ± 0.081,0.997 ± 0.035,1.51 ± 0.13,1.25 ± 0.14,0.996 (active)
CC(=O)c1cc2c(o1)C(=O)c1ccccc1C2=O,1.19 ± 0.28,1.36 ± 0.068,1.31 ± 0.1,0.995 ± 0.035,1.12 ± 0.16,1.18 ± 0.27,0.995 (active)
CC1(C)OC[C@@H](COC(=O)CCc2ccc(OC[C@@H](O)CNCCNC(=O)N3CCOCC3)cc2)O1.Cl,1.05 ± 0.079,0.966 ± 0.072,0.987 ± 0.023,0.985 ± 0.098,0.97 ± 0.11,0.832 ± 0.2,1 (active)
Cc1ccc(N2CC(C(=O)NCC3CCCO3)CC2=O)cc1 (configuration not stated),1.02 ± 0.082,0.97 ± 0.099,1.03 ± 0.037,1.03 ± 0.22,1.05 ± 0.051,1.17 ± 0.076,1 (active)
O=C(C=Cc1ccc(-c2cccc(Cl)c2)o1)c1ccc(Cl)cc1,0.755 ± 0.085,0.746 ± 0.038,0.857 ± 0.079,0.446 ± 0.031,0.896 ± 0.058,0.724 ± 0.14,0.957 (active)
Nc1nc(NC2CC2)c2ncn([C@H]3C=C[C@@H](CO)C3)c2n1.Nc1nc(NC2CC2)c2ncn([C@H]3C=C[C@@H](CO)C3)c2n1.O=S(=O)(O)O,1.1 ± 0.26,1.02 ± 0.057,1.04 ± 0.093,0.864 ± 0.065,1.2 ± 0.15,1.07 ± 0.12,0.791 (active)
COc1ccc(CCNCC(O)COc2cccc(C)c2)cc1OC.Cl (configuration not stated),0.68 ± 0.16,1.15 ± 0.057,1.06 ± 0.099,0.824 ± 0.029,1.19 ± 0.14,1.43 ± 0.25,0.985 (active)
Br.Cc1nc(C)c(-c2csc(Nc3cccc(C(=O)O)c3)n2)s1,0.754 ± 0.067,0.883 ± 0.082,1.08 ± 0.11,0.882 ± 0.048,1.36 ± 0.087,1.56 ± 0.13,1 (active)
CC1(C)Cc2ccccc2C(C[N+](=O)[O-])=N1,0.899 ± 0.07,0.901 ± 0.1,1.65 ± 0.61,0.963 ± 0.056,1.26 ± 0.08,1.38 ± 0.13,0.997 (active)
CCCCCCCC(=O)N[C@H](CN1CCCC1)[C@H](O)c1ccc2c(c1)OCCO2,0.989 ± 0.097,1.03 ± 0.067,1.21 ± 0.026,0.853 ± 0.047,1.03 ± 0.15,1.2 ± 0.11,0.968 (active)
Cc1cn2nc(C(=O)Nc3ccccc3N3CCN(C)CC3)cc2c(=O)[nH]1,0.685 ± 0.035,1.08 ± 0.11,0.864 ± 0.047,1.02 ± 0.052,1.26 ± 0.076,1.09 ± 0.098,0.941 (active)
O=C(OCCN1CCOCC1)c1ccc(O)cc1O,1.21 ± 0.12,1.06 ± 0.1,1.06 ± 0.056,1.05 ± 0.14,0.972 ± 0.044,0.856 ± 0.076,0.999 (active)
Cc1cccc(OCCCOc2cccc3cccnc23)c1C,0.735 ± 0.068,0.895 ± 0.055,1.07 ± 0.1,0.974 ± 0.053,1.44 ± 0.083,1.7 ± 0.22,0.978 (active)
COC(=O)C1C(=O)C(=CNc2ccccc2O)C(=O)CC1(C)C (configuration not stated),1.66 ± 0.29,1.53 ± 0.13,2.44 ± 0.19,0.183 ± 0.011,1.19 ± 0.11,1.02 ± 0.14,0.557 (inactive)
